# Experimental data: publication PMC7862700, “An all-to-all approach to the identification of sequence-specific readers for epigenetic DNA modifications on cytosine”
# Legend:
# Test in all cases: DAPPL (digital affinity profiling via proximity ligation, sequencing); 10 mM Tris-HCl pH 7.5, 50 mM NaCl, 1 mM DTT, 4% glycerol, room temperature, 30 min; GST-TFs on glutathione beads, 16-mer random dsDNA library, 0.1% formaldehyde crosslink after washing; high values mean tight binding
# [1] = target: ETV5 (Homo sapiens, UniProt P41161 1-510); settings: protein: recombinant; tags: N-terminal GST; dsDNA, one strand shown
# ETV5, sequence (P41161 whole entry, the tested form may be a part): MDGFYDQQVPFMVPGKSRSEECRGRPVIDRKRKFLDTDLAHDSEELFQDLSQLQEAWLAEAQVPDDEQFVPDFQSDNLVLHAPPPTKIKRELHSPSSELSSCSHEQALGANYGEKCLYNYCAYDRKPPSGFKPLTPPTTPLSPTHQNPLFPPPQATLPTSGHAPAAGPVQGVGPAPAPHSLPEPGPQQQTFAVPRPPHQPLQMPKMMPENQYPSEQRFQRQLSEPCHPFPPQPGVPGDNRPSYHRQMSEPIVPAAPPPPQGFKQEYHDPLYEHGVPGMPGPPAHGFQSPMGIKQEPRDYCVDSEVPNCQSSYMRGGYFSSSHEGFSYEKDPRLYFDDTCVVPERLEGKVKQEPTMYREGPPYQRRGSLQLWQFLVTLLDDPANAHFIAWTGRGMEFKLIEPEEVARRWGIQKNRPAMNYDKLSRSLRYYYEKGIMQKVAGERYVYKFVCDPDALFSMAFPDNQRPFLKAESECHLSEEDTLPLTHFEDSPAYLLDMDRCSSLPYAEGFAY
# In short: (§1)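 Human transcription factors were made in yeast as GST fusions, captured on glutathione beads and barcoded with DNA. With a tag-only sample included, the pool was incubated with 200 nmole of a random double-stranded 16-mer DNA library in Tris/NaCl/DTT/glycerol buffer at room temperature for 30 min, then crosslinked with 0.1% formaldehyde after washing, ligated by proximity, amplified and sequenced. For binding signal, each hexamer's read frequency for a factor is divided by its frequency for the tag-only sample.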
# [2] = target: HSF1 (Homo sapiens, UniProt Q00613 1-529); settings: protein: recombinant; tags: N-terminal GST; chain copies: 3; dsDNA, one strand shown
# HSF1, sequence (Q00613 whole entry): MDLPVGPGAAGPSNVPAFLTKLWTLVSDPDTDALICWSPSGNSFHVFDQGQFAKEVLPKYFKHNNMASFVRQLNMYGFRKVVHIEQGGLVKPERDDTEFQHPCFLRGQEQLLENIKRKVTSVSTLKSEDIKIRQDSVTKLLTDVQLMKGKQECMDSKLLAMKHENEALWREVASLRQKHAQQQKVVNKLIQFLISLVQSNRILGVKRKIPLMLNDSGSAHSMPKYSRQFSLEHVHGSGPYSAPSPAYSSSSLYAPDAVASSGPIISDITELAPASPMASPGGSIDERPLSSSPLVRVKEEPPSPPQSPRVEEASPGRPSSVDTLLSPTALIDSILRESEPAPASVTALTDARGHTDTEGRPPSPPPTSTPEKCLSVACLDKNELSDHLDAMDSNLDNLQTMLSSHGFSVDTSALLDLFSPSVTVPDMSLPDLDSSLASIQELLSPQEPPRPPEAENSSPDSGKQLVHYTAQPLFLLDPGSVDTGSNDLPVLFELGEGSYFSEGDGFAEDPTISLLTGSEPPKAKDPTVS
# In short: as §1
# [3] = target: T1, SPIC (Homo sapiens, UniProt Q8N5J4 1-248); settings: protein: recombinant; tags: N-terminal GST; dsDNA, one strand shown
# T1 sequence: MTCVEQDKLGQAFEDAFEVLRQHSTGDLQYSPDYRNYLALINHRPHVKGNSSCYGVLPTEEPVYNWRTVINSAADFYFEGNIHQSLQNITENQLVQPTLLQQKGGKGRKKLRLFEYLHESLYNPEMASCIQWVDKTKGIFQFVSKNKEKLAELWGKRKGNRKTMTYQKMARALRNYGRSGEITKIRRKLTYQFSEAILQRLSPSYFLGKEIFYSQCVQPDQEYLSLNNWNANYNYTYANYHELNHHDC
# In short: as §1
# [4] = target: ELF4 (Homo sapiens, UniProt Q99607 1-663); settings: protein: recombinant; tags: N-terminal GST; dsDNA, one strand shown
# ELF4, sequence (Q99607 whole entry): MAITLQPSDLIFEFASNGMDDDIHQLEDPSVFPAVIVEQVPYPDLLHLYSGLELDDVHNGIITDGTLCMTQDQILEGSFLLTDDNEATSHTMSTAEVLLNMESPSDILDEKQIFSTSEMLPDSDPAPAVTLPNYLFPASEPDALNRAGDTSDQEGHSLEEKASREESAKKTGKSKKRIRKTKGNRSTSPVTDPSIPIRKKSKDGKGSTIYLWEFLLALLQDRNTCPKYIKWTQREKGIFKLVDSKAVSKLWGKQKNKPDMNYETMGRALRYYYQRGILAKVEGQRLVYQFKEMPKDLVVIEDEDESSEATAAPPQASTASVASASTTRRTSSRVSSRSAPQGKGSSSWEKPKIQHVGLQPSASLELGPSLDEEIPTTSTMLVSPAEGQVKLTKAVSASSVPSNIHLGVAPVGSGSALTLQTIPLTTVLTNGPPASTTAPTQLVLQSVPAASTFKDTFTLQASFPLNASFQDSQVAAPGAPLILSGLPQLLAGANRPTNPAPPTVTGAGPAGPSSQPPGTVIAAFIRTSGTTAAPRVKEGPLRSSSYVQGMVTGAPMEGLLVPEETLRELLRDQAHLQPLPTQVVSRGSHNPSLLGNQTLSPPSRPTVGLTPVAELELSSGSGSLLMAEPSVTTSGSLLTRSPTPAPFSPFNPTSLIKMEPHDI
# In short: as §1
# [5] = target: T2, ELK4 (Homo sapiens, UniProt P28324-2 1-405); settings: protein: recombinant; tags: N-terminal GST; dsDNA, one strand shown
# T2 sequence: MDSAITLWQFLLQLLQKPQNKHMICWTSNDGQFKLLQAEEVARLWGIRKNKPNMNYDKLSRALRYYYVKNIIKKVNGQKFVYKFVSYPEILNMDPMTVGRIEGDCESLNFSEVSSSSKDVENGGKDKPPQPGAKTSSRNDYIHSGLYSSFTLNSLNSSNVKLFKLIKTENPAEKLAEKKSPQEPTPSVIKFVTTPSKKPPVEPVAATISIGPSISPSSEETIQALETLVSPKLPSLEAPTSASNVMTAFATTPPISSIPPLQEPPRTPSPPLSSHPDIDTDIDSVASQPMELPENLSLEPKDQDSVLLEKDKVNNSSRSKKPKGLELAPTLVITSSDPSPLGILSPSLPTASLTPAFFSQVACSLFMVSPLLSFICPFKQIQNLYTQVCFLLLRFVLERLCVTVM
# In short: as §1
# [6] = target: T3, ETV2 (Homo sapiens, UniProt O00321 1-342); settings: protein: recombinant; tags: N-terminal GST; dsDNA, one strand shown
# T3 sequence: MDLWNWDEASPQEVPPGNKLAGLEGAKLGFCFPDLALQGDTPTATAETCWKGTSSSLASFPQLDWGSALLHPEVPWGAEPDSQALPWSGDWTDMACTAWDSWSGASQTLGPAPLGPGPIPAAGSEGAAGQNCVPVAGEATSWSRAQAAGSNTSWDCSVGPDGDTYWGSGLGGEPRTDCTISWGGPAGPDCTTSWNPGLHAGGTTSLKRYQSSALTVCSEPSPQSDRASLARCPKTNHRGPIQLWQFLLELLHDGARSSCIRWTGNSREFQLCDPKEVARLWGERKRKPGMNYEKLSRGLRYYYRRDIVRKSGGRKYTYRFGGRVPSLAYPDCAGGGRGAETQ
# In short: as §1
# [7] = target: T4, ELF3 (Homo sapiens, UniProt P78545 1-371); settings: protein: recombinant; tags: N-terminal GST; dsDNA, one strand shown
# T4 sequence: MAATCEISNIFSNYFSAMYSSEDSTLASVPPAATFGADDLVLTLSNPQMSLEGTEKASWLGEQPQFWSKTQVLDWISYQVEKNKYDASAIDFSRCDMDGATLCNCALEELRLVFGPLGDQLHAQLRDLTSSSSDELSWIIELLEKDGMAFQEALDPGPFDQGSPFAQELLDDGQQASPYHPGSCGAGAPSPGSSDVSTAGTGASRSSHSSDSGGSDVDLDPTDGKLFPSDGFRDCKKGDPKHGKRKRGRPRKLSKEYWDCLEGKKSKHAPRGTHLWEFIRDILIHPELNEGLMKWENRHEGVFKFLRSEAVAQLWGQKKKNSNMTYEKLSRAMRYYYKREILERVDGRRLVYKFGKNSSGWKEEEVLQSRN
# In short: as §1
# [8] = target: CRX (Homo sapiens, UniProt O43186 1-299); settings: protein: recombinant; tags: N-terminal GST; dsDNA, one strand shown
# CRX, sequence (O43186 whole entry): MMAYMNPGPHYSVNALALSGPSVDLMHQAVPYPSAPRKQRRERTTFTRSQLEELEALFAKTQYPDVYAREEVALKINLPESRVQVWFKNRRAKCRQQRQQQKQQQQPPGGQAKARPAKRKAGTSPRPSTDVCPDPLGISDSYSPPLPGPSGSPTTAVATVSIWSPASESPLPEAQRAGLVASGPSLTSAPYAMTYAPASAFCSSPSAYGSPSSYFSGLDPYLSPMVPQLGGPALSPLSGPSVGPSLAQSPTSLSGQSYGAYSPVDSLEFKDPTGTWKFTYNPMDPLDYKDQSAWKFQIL
# In short: as §1
# [9] = target: ETV1 (Homo sapiens, UniProt P50549 1-477); settings: protein: recombinant; tags: N-terminal GST; dsDNA, one strand shown
# ETV1, sequence (P50549 whole entry): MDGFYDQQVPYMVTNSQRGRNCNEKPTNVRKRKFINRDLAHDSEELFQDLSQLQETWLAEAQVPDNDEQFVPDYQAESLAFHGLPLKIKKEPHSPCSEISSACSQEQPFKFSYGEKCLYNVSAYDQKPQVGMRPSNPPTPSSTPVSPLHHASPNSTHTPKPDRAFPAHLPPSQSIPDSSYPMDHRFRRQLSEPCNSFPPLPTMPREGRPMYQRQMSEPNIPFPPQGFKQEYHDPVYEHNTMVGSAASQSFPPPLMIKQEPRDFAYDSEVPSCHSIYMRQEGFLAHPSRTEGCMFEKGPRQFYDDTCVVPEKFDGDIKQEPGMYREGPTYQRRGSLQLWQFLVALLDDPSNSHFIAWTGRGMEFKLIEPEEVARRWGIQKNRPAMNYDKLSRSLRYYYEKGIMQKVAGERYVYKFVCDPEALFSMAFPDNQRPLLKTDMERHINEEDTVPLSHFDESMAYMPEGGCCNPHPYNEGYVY
# In short: as §1
sequence,measurement,setting,value
AAGCAG,binding signal,[1],"1.18 fold enrichment (6-mer frequency, TF over GST control)"
same,binding signal,[2],"1.05 fold enrichment (6-mer frequency, TF over GST control)"
same,binding signal,[3],"1.09 fold enrichment (6-mer frequency, TF over GST control)"
same,binding signal,[4],"1.12 fold enrichment (6-mer frequency, TF over GST control)"
same,binding signal,[5],"1.06 fold enrichment (6-mer frequency, TF over GST control)"
same,binding signal,[6],"1.13 fold enrichment (6-mer frequency, TF over GST control)"
same,binding signal,[7],"1.04 fold enrichment (6-mer frequency, TF over GST control)"
same,binding signal,[8],"1.11 fold enrichment (6-mer frequency, TF over GST control)"
same,binding signal,[9],"1.19 fold enrichment (6-mer frequency, TF over GST control)"
